According to PMC7862700, “An all-to-all approach to the identification of sequence-specific readers for epigenetic DNA modifications on cytosine”:

Assays:
Test in all cases: DAPPL (digital affinity profiling via proximity ligation, sequencing); 10 mM Tris-HCl pH 7.5, 50 mM NaCl, 1 mM DTT, 4% glycerol, room temperature, 30 min; GST-TFs on glutathione beads, 16-mer random dsDNA library, 0.1% formaldehyde crosslink after washing; high values mean tight binding
Details in all cases: protein: recombinant; tags: N-terminal GST; dsDNA, one strand shown
ELK1 = molecular target: T1, ELK1 (Homo sapiens, UniProt P19419 1-428)
T1 sequence: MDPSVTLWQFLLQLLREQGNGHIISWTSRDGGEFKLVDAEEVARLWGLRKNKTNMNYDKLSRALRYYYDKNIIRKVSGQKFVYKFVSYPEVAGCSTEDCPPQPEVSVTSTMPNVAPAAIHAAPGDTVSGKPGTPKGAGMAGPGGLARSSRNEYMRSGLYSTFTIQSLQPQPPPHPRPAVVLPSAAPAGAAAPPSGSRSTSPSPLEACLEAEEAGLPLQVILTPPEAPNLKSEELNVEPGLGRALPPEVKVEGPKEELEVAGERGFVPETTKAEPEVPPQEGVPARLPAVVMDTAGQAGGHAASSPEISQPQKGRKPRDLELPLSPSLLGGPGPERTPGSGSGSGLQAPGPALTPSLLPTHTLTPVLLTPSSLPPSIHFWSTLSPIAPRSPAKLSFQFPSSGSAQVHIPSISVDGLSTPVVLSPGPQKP
Method in brief: (§1)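 Pools were built from human transcription factors expressed in yeast as GST fusions, captured on glutathione beads and DNA-barcoded, along with a tag-only sample. Incubation with 200 nmole of a 16-mer random double-stranded DNA library lasted 30 min at room temperature in Tris/NaCl/DTT/glycerol buffer, and was followed by washing, 0.1% formaldehyde crosslinking, proximity ligation, PCR amplification and Illumina NextSeq500 sequencing. Binding signal is the quotient of each hexamer's read frequency for a factor and its frequency for the tag-only sample.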

ERG = molecular target: T2, ERG (Homo sapiens, UniProt P11308 1-479)
T2 sequence: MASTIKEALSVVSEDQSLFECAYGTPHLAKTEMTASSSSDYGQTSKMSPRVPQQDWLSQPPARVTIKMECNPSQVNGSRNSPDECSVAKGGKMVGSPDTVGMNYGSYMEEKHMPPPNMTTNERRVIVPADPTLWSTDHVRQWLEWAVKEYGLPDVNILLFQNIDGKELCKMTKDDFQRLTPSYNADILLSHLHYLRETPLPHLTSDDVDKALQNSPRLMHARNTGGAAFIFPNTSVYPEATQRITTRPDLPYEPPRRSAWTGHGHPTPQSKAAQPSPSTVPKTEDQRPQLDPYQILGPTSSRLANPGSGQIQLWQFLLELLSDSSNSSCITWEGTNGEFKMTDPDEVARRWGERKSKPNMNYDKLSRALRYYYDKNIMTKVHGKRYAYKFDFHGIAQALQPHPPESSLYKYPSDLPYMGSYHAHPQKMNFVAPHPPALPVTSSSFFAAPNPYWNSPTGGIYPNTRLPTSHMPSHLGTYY
Method in brief: as §1

ELF1 = ELF1 (Homo sapiens, UniProt P32519 1-619)
Method in brief: as §1

EHF = molecular target: T3, EHF (Homo sapiens, UniProt Q9NZC4 1-300)
T3 sequence: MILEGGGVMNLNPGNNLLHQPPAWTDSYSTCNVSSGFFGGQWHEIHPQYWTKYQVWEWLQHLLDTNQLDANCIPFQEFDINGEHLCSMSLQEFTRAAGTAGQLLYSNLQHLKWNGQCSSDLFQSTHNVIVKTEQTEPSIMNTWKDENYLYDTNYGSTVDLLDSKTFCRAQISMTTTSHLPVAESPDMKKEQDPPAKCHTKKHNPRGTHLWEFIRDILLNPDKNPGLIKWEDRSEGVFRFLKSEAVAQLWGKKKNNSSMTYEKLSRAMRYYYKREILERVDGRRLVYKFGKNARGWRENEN
Method in brief: as §1

SPIB = SPIB (Homo sapiens, UniProt Q01892 1-262)
Method in brief: as §1

ETV5 = ETV5 (Homo sapiens, UniProt P41161 1-510)
Method in brief: as §1

ELF4 = ELF4 (Homo sapiens, UniProt Q99607 1-663)
Method in brief: as §1

ELK4 = molecular target: T4, ELK4 (Homo sapiens, UniProt P28324-2 1-405)
T4 sequence: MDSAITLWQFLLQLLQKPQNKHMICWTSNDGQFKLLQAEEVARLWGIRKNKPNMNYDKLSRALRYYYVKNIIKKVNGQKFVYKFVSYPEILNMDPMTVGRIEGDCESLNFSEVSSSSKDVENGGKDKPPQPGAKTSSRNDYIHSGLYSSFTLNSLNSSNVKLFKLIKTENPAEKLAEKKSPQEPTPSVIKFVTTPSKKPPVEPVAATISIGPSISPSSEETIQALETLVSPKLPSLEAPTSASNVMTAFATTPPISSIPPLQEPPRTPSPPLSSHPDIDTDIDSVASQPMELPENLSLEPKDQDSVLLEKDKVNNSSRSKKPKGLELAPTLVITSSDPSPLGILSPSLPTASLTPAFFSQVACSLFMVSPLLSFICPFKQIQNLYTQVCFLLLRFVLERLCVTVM
Method in brief: as §1

ETV2 = molecular target: T5, ETV2 (Homo sapiens, UniProt O00321 1-342)
T5 sequence: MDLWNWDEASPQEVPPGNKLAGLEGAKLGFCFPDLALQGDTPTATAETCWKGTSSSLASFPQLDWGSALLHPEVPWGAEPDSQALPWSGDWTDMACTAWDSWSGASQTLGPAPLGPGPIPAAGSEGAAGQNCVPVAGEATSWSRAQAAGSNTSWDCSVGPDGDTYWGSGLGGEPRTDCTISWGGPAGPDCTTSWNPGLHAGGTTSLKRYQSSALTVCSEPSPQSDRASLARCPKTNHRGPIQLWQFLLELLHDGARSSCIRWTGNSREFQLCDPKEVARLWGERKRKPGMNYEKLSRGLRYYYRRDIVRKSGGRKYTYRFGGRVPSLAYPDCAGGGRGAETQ
Method in brief: as §1

ETV1 = ETV1 (Homo sapiens, UniProt P50549 1-477)
Method in brief: as §1

ERF = molecular target: T6, ERF (Homo sapiens, UniProt P50548 1-548)
T6 sequence: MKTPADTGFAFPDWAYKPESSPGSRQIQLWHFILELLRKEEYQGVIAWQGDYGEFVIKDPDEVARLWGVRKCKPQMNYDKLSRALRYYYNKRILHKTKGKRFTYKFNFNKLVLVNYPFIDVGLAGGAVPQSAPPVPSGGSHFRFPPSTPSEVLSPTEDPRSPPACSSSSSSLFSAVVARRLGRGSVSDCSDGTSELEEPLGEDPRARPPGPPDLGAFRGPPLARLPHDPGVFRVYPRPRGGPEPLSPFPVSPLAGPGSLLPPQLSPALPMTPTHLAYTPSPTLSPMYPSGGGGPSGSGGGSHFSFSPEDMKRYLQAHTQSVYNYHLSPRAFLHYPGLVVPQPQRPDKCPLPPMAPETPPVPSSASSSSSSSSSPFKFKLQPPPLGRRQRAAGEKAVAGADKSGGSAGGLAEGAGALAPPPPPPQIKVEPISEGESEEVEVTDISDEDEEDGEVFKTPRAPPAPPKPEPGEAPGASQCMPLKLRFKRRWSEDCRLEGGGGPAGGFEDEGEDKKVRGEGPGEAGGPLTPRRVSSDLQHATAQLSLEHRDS
Method in brief: as §1

ETV3L = molecular target: T7, ETV3L (Homo sapiens, UniProt Q6ZN32 1-361)
T7 sequence: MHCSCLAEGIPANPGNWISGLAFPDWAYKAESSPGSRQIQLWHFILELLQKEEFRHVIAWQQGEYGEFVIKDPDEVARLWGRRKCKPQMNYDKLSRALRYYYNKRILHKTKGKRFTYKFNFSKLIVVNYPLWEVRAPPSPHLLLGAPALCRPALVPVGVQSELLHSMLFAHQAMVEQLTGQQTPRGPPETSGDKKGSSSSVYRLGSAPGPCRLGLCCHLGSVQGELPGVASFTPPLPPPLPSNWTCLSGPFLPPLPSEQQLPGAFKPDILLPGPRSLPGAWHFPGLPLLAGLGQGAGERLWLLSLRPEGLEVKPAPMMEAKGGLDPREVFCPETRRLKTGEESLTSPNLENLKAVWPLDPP
Method in brief: as §1

ETS2 = molecular target: T8, ETS2 (Homo sapiens, UniProt P15036 1-469)
T8 sequence: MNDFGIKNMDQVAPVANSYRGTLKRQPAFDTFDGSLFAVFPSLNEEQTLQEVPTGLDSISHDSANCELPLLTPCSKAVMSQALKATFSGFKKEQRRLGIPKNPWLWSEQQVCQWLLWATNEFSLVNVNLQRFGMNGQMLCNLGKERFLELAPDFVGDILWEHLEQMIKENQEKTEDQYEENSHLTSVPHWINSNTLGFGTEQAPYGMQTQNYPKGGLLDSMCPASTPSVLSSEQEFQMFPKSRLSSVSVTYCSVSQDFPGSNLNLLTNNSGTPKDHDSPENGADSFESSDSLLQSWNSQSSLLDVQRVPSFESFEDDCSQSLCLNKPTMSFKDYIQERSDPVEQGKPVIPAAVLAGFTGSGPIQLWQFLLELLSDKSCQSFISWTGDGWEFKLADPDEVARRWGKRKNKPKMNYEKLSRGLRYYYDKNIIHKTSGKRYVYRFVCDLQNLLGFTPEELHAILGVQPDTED
Method in brief: as §1

SPDEF = molecular target: T9, SPDEF (Homo sapiens, UniProt O95238 1-335)
T9 sequence: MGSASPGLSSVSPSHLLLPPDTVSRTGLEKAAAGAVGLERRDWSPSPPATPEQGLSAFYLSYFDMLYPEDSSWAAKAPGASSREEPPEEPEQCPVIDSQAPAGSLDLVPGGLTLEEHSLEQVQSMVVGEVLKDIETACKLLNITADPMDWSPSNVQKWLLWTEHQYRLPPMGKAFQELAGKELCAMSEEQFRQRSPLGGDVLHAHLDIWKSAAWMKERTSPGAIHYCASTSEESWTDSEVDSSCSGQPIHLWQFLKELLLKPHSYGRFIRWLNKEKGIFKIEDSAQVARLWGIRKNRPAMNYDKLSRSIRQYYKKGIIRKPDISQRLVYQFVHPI
Method in brief: as §1

ETV7 = molecular target: T10, ETV7 (Homo sapiens, UniProt Q9Y603 1-341)
T10 sequence: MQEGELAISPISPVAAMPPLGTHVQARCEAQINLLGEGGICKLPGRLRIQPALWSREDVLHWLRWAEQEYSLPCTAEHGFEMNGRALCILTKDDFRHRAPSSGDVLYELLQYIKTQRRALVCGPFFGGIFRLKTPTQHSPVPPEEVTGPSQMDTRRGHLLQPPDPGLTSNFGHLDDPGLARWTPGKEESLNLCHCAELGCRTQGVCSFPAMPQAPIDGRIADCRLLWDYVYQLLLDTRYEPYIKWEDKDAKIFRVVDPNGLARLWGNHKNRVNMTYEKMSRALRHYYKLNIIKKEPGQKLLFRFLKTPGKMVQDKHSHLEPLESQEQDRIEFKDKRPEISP
Method in brief: as §1

ETV3 = molecular target: T11, ETV3 (Homo sapiens, UniProt P41162-2 1-143)
T11 sequence: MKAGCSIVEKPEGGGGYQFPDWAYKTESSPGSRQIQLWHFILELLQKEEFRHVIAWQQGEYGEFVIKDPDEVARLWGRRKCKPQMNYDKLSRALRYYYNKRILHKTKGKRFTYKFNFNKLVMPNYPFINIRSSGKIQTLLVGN
Method in brief: as §1

ETV6 = ETV6 (Homo sapiens, UniProt P41212 1-452)
Method in brief: as §1

Sequence of SPIB (Q01892 whole entry): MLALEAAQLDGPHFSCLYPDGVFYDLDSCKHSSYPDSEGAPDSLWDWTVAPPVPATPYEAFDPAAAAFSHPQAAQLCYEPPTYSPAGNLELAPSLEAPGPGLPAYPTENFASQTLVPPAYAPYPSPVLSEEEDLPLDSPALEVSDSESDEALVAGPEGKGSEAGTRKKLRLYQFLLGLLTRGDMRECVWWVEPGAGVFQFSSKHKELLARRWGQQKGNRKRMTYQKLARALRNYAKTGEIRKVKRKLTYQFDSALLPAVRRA
Sequence of ELF1 (P32519 whole entry): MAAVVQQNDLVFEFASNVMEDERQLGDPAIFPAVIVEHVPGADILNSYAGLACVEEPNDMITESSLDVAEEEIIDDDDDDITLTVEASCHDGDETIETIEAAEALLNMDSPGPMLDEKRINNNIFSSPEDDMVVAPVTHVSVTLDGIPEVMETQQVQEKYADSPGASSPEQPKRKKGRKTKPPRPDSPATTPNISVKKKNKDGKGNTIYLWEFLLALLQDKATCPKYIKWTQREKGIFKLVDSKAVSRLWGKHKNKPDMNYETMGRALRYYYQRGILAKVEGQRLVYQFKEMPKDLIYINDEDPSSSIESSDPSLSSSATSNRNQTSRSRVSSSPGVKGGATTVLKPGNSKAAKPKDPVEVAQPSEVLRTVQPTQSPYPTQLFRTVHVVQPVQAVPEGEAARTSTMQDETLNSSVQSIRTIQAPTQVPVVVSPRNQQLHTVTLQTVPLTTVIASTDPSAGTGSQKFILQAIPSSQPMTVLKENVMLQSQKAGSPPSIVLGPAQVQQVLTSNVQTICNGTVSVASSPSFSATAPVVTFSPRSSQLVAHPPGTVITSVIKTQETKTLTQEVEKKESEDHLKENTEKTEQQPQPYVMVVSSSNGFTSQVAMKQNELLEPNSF
Sequence of ELF4 (Q99607 whole entry): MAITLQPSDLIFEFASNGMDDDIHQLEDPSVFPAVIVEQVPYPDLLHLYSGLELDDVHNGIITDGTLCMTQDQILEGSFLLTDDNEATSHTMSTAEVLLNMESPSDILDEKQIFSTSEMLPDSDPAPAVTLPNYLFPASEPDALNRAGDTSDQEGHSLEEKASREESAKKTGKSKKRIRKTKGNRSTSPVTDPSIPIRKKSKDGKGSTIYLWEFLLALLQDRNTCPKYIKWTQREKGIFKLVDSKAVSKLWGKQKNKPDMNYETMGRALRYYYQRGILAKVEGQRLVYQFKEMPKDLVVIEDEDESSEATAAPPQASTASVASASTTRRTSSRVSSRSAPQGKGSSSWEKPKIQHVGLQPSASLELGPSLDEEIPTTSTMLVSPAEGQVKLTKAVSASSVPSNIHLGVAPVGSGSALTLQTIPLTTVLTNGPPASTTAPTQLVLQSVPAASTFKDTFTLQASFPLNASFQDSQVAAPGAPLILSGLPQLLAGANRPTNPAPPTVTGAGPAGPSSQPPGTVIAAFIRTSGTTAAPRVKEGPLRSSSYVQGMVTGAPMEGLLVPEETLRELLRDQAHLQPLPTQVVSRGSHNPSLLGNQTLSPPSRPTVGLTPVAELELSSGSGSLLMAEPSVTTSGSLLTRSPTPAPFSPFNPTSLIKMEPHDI
Sequence of ETV5 (P41161 whole entry): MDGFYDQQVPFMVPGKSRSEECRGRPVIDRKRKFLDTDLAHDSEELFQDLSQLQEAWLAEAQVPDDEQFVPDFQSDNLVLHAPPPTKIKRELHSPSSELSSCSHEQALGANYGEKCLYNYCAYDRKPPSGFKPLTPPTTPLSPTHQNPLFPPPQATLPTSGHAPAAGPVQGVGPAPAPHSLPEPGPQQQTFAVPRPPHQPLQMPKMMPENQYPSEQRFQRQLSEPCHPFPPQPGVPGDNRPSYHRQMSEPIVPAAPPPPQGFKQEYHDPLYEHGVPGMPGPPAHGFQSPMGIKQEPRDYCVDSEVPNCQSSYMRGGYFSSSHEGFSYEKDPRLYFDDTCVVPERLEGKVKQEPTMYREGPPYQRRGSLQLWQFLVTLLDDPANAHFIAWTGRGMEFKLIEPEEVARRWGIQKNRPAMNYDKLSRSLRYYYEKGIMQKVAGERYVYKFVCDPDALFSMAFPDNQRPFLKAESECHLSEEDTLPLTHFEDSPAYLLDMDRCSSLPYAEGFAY
Sequence of ETV6 (P41212 whole entry): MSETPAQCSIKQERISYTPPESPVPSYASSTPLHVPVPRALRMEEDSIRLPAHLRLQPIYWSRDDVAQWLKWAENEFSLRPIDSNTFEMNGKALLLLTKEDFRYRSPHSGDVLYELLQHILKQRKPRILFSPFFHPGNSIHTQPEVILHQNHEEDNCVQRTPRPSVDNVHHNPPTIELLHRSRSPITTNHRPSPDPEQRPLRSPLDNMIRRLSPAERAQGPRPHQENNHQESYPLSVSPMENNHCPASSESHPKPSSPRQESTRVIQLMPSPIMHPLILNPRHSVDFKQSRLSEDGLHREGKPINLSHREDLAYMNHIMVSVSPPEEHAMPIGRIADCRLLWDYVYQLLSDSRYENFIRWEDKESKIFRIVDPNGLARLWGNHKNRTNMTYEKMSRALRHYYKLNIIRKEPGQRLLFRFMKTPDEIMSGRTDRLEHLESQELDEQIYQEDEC
Sequence of ETV1 (P50549 whole entry): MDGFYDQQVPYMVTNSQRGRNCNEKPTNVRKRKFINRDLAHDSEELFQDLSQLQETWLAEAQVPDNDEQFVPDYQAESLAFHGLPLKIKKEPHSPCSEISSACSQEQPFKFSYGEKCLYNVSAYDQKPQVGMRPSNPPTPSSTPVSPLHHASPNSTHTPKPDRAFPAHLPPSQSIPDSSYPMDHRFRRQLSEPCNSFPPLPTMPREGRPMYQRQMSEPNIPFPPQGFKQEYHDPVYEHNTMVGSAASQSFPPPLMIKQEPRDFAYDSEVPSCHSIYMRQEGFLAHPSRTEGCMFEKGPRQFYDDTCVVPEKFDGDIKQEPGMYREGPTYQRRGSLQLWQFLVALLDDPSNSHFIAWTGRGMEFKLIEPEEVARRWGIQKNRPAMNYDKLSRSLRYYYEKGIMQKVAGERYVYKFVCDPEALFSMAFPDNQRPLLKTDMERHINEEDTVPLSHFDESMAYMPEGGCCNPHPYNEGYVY

## CATGTT
ELK1
  binding signal: 1.07 fold enrichment (6-mer frequency, TF over GST control)
ERG
  binding signal: 1.04 fold enrichment (6-mer frequency, TF over GST control)
ELF1
  binding signal: 1.06 fold enrichment (6-mer frequency, TF over GST control)
EHF
  binding signal: 1.03 fold enrichment (6-mer frequency, TF over GST control)
SPIB
  binding signal: 1.03 fold enrichment (6-mer frequency, TF over GST control)
ETV5
  binding signal: 1.03 fold enrichment (6-mer frequency, TF over GST control)
ELF4
  binding signal: 1.05 fold enrichment (6-mer frequency, TF over GST control)
ELK4
  binding signal: 1.1 fold enrichment (6-mer frequency, TF over GST control)
ETV2
  binding signal: 1.11 fold enrichment (6-mer frequency, TF over GST control)
ETV1
  binding signal: 1.15 fold enrichment (6-mer frequency, TF over GST control)
ERF
  binding signal: 1.05 fold enrichment (6-mer frequency, TF over GST control)
ETV3L
  binding signal: 1.06 fold enrichment (6-mer frequency, TF over GST control)
ETS2
  binding signal: 1.01 fold enrichment (6-mer frequency, TF over GST control)
SPDEF
  binding signal: 1.02 fold enrichment (6-mer frequency, TF over GST control)
ETV7
  binding signal: 1.1 fold enrichment (6-mer frequency, TF over GST control)
ETV3
  binding signal: 1.12 fold enrichment (6-mer frequency, TF over GST control)
ETV6
  binding signal: 1.1 fold enrichment (6-mer frequency, TF over GST control)
